# Several values for one entry are separate records, joined by “and”; a condition that tells them apart may be missing. Equal values may be shown once. Records with an inconclusive call do not appear. Where a call stands in place of a potency, no number is given. More than one record can exist for a structure, and the calls need not agree. Activity calls are given as the source filed them. Unless noted, calls come from the whole dose curve; as a rule, active = well fitted curve in the direction sought with a large enough effect in the repeat runs; inconclusive = weak or mixed curves; inactive = no such curve, though single readings can be large; an effect the other way counts as inactive or inconclusive.
# Key:
# [1] = qHTS assay to identify small molecule agonists of the hypoxia (HIF-1) signaling pathway - cell viability counter screen (AID 1224844; calls by dose curve; note: nearly all actives have a fitted effect of over 50% in size; note: potency is the fitted concentration of half-maximal effect)
# Procedure, shortened: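 ME-180 HRE-bla cells, 2,000/well, 0.5% dialyzed FBS; 5 hr settle, 17 hr compound at 37C/5% CO2; CCF4-AM reporter read first, then CellTiter-Glo luminescence after 30 min RT.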
# [2] = qHTS assay to identify small molecule agonists of H2AX (AID 1224845; active = well fitted activation curve with a large enough effect in the signal ratio in the repeat runs, not every such curve was filed as active; the % refers to the signal ratio)
# Procedure, shortened: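 Wild-type CHO-K1 cells plated overnight, then exposed 3 hr at 37C to compounds at 15 concentrations (0.76% DMSO). Lysed, then HTRF anti-pH2AX(S139)-cryptate/anti-H2AX-d2 detection after 24 hr at room temperature; emissions 665 and 620 nm.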
# [3] = qHTS assay to identify small molecule agonists of H2AX - cell viability counter screen (AID 1224847; calls by dose curve; note: top concentration of the series differs between compounds; nearly all actives have a fitted effect of over 30% in size)
# Procedure, shortened: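 Quantitative HTS viability measurement: CHO-K1 wild-type cells in serum (10% FBS) medium, short 3 hr drug exposure at 37C with 0.76% DMSO, CellTiter-Glo luminescent detection.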
# [4] = qHTS RealTime-Glo MT Cell Viability Assay in HEK293 cells - 32 hour (AID 1224868); note: nearly all actives have a fitted effect of over 50% in size; note: potency is the fitted concentration of half-maximal effect
# Procedure, shortened: (§1)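 HEK293 cells were seeded at 600 cells/well together with NanoLuc luciferase and cell-permeant prosubstrate, preincubated 5 h at 37 C/5% CO2, then given compound in DMSO by pintool. Luminescence from viable-cell prosubstrate reduction was read repeatedly over 40 h.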
# [5] = A CellTox Green Cytotoxicity Assay to monitor cytotoxicity in HEK293 cells - 0 hour (AID 1224869); note: nearly all actives have a fitted effect of over 50% in size
# Procedure, shortened: (§2)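 Nonlytic real-time cytotoxicity: HEK293 + CellTox Green reagent plated, 5 h preincubation, pintool compound addition (23 nL in DMSO), 37 C for 40 h, fluorescence measured at successive time points.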
# [6] = qHTS RealTime-Glo MT Cell Viability Assay in HepG2 cells - 40 hour (AID 1224870); note: nearly all actives have a fitted effect of over 50% in size
# Procedure, shortened: (§3)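 HepG2 cells mixed with RealTime-Glo MT reagents (NanoLuc plus cell-permeant prosubstrate) were seeded at 600 cells/well, incubated 5 h at 37 C/5% CO2, then pinned with compounds in DMSO; nonlytic luminescence tracked viability during 40 h treatment.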
# [7] = A CellTox Green Cytotoxicity Assay to monitor cytotoxicity in HEK293 cells - 40 hour (AID 1224871); note: nearly all actives have a fitted effect of over 45% in size; note: potency is the fitted concentration of half-maximal effect
# Procedure, shortened: as §2
# [8] = qHTS RealTime-Glo MT Cell Viability Assay in HEK293 cells - 16 hour (AID 1224872); note: nearly all actives have a fitted effect of over 50% in size; note: potency is the fitted concentration of half-maximal effect
# Procedure, shortened: as §1
# [9] = qHTS RealTime-Glo MT Cell Viability Assay in HepG2 cells - 8 hour (AID 1224873); note: nearly all actives have a fitted effect of over 55% in size
# Procedure, shortened: as §3
# [10] = A CellTox Green Cytotoxicity Assay to monitor cytotoxicity in HEK293 cells - 24 hour (AID 1224875); note: nearly all actives have a fitted effect of over 45% in size
# Procedure, shortened: as §2
# [11] = A CellTox Green Cytotoxicity Assay to monitor cytotoxicity in HepG2 cells - 16 hour (AID 1224876); note: nearly all actives have a fitted effect of over 45% in size
# Procedure, shortened: (§4)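 Read-out is fluorescence of a cyanine dye excluded from live cells that stains DNA of dead HepG2 cells, with signal proportional to cytotoxicity. Plates were read at 0, 8, 16, 24, 32 and 40 h after compound addition.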
# [12] = qHTS RealTime-Glo MT Cell Viability Assay in HepG2 cells - 32 hour (AID 1224877); note: nearly all actives have a fitted effect of over 55% in size; note: potency is the fitted concentration of half-maximal effect
# Procedure, shortened: (§5)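 HepG2 cells were seeded at 600 cells/well together with NanoLuc luciferase and a cell-permeant prosubstrate, preincubated 5 h at 37 C/5% CO2, then pin-dosed with compounds in DMSO. Nonlytic luminescence from viable cells was read at each time point.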
# [13] = A CellTox Green Cytotoxicity Assay to monitor cytotoxicity in HepG2 cells - 24 hour (AID 1224878); note: nearly all actives have a fitted effect of over 45% in size; note: potency is the fitted concentration of half-maximal effect
# Procedure, shortened: as §4
# [14] = A CellTox Green Cytotoxicity Assay to monitor cytotoxicity in HepG2 cells - 40 hour (AID 1224879); note: nearly all actives have a fitted effect of over 40% in size; note: potency is the fitted concentration of half-maximal effect
# Procedure, shortened: as §4
# [15] = qHTS RealTime-Glo MT Cell Viability Assay in HEK293 cells - 0 hour (AID 1224880)
# Procedure, shortened: (§6)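 Cells were seeded together with NanoLuc luciferase and a prosubstrate that viable cells reduce to a luciferase substrate. After a 5 h incubation at 37 C/5% CO2, compounds were added and luminescence was measured repeatedly during 40 h of treatment.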
# [16] = qHTS RealTime-Glo MT Cell Viability Assay in HepG2 cells - 24 hour (AID 1224867); note: nearly all actives have a fitted effect of over 50% in size
# Procedure, shortened: as §5
# [17] = qHTS RealTime-Glo MT Cell Viability Assay in HEK293 cells - 40 hour (AID 1224874); settings: RealTime-Glo luminescence; max response: stronger effect = lower value; note: nearly all actives have a fitted effect of over 50% in size
# Procedure, shortened: as §6
# [18] = qHTS assay to identify small molecule antagonists of the estrogen related receptor (ERR) signaling pathway from Tox21 library (AID 1224848); note: nearly all actives have a fitted effect of over 50% in size; note: potency is the fitted concentration of half-maximal effect
# Procedure, shortened: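 Screening used an ERR reporter line supplied by NTP, exposed for 18 h at 37 C to library compounds delivered in DMSO. Signal was luciferase luminescence developed with ONE-Glo at room temperature for 30 min.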
# [19] = qHTS assay to identify small molecule agonists of the estrogen related receptor (ERR) signaling pathway from Tox21 library (AID 1224849; calls by dose curve; note: nearly all actives have a fitted effect of over 15% in size); settings: ERR reporter cell line, ONE-Glo luciferase, 18 h
# Procedure, shortened: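 ERR cells, 6 h pre-incubation 37 C/5% CO2; cpd in DMSO pinned; 18 h 37 C; ONE-Glo added, 30 min RT; luminescence read. Agonist mode, qHTS.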
SMILES,Potency [1],Potency [2],Potency [3],Potency [4],Potency [5],Potency [6],Potency [7],Potency [8],Potency [9],Potency [10],Potency [11],Potency [12],Potency [13],Potency [14],Potency [15],Potency [16],max response [17],Potency [18],"activity change, positive = activation ([19]; at 42.5 µM (top of the series))","activity change, positive = activation ([19]; at 92.4 µM (top of the series))"
Cc1ccccc1C=O,inactive,inactive,inactive,inactive,inactive,inactive,inactive,inactive,inactive,inactive,inactive,inactive,inactive,inactive,inactive,,,,,
CN1Cc2c(N)cccc2C(c2ccccc2)C1 (centres undefined),inactive,inactive,inactive,inactive,inactive,inactive,,inactive,inactive,inactive,inactive,inactive,inactive,inactive,inactive,inactive,-23.8% (inactive) and -3.82% (inactive),,,
CC(CN1c2ccccc2Sc2ccccc21)N(C)C (centres undefined),39.3 µM (active),inactive,,39.3 µM (active) and 43.6 µM (active) and 6.01 µM (active),inactive,inactive,54.9 µM (active) and inactive,39.3 µM (active) and 30.9 µM (active),inactive,,,inactive and 49 µM (active),49 µM (active) and 23.9 µM (active),55.5 µM (active) and 49 µM (active) and 23.9 µM (active),inactive,,,61.8 µM (active) and 68.6 µM (active) and inactive,-5.06% (inactive),-81.8% (inactive) and -69.4% (inactive)
OCC(CO)(CO)CO,inactive,inactive,inactive,inactive,inactive,,inactive,inactive,inactive,inactive,inactive,inactive,inactive,inactive,inactive,inactive,,,,
Cc1ccc([N+](=O)[O-])cc1N,inactive,inactive,inactive,inactive,inactive,inactive,,inactive,inactive,inactive,,inactive,inactive,inactive,inactive,,,,,

# From PubChem BioAssay (Tox21)
